Assay results taken from PMC12214610.

What was measured:
[1] = biological target: Small ribosomal subunit protein bS21 (UniProt P68679)
[2] = biological target: Large ribosomal subunit protein bL9 (UniProt P0A7R1)
Cofilin-1 = Cofilin-1 (UniProt P23528)
[3] = biological target: Small ribosomal subunit protein bS1 (UniProt P0AG67)
[4] = biological target: Small ribosomal subunit protein uS3 (UniProt P0A7V3)
[5] = biological target: Large ribosomal subunit protein eL20 (UniProt Q02543)
[6] = biological target: Small ribosomal subunit protein uS5 (UniProt P0A7W1)
[7] = biological target: DNA-binding protein HU-beta (UniProt P0ACF4)
[8] = biological target: Large ribosomal subunit protein eL24 (UniProt P83731)
[9] = biological target: Small ribosomal subunit protein uS11 (UniProt P62263)
[10] = biological target: Small ribosomal subunit protein uS4 (UniProt P46781)
[11] = biological target: 30S ribosome-binding factor (UniProt P0A7G2)
[12] = biological target: Large ribosomal subunit protein uL24 (UniProt P60624)
[13] = biological target: Small ribosomal subunit protein uS13 (UniProt P0A7S9)
[14] = biological target: Large ribosomal subunit protein uL2 (UniProt P60422)
[15] = biological target: Large ribosomal subunit protein uL5 (UniProt P62399)
[16] = biological target: Large ribosomal subunit protein eL36 (UniProt Q9Y3U8)
[17] = biological target: Small ribosomal subunit protein uS19 (UniProt P0A7U3)
[18] = biological target: Large ribosomal subunit protein uL4 (UniProt P36578)

Cofilin-1, sequence (P23528 whole entry): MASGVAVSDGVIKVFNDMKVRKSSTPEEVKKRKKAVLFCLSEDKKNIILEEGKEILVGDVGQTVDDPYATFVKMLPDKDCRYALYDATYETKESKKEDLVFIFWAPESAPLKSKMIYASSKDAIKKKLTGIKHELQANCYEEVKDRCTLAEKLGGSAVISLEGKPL
Profilin-1, P07737, sequence (P07737 whole entry): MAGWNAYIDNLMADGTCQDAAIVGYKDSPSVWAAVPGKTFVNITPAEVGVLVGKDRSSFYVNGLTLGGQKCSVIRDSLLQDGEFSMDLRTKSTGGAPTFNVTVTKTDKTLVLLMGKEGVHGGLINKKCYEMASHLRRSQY

Small ribosomal subunit protein bS18, P0A7T7
listed as a hit [1]: yes

Large ribosomal subunit protein bL28, P0A7M2
listed as a hit [2]: yes

Profilin-1, P07737
listed as a hit (Cofilin-1): yes

Small ribosomal subunit protein uS10, P0A7R5
listed as a hit [3]: yes
listed as a hit [4]: yes

Small ribosomal subunit protein uS4, P46781
listed as a hit [5]: yes

Small ribosomal subunit protein uS11, P0A7R9
listed as a hit [3]: yes

Small ribosomal subunit protein uS4, P0A7V8
listed as a hit [6]: yes

Large ribosomal subunit protein bL19, P0A7K6
listed as a hit [7]: yes

Large ribosomal subunit protein uL4, P36578
listed as a hit [8]: yes
listed as a hit [9]: yes
listed as a hit [10]: yes

Small ribosomal subunit protein uS7, P02359
listed as a hit [11]: yes
listed as a hit [12]: yes
listed as a hit [3]: yes
listed as a hit [13]: yes

Large ribosomal subunit protein bL9, P0A7R1
listed as a hit [14]: yes

Small ribosomal subunit protein uS9, P0A7X3
listed as a hit [3]: yes

Large ribosomal subunit protein bL27, P0A7L8
listed as a hit [15]: yes

Large ribosomal subunit protein eL15, P61313
listed as a hit [16]: yes

Large ribosomal subunit protein bL31, P0A7M9
listed as a hit [15]: yes
listed as a hit [17]: yes

Large ribosomal subunit protein uL16, P27635
listed as a hit [18]: yes
listed as a hit [10]: yes
